# Measured values taken from PubChem BioAssay (EPA / NIEHS).
# Active and inactive are the calls of the source. The calls were made as follows: active = hit-call score of the fitted dose curve at least 0.9, where 1 is the maximum; inactive = score below 0.9.
# Experiment: BSK_SAg_PBMCCytotoxicity: PBMC Cytotoxicity Assessment in the BioMAP Diversity Plus: SAg Assay (AID 2283093);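 also: fitted both ways against DMSO so a hit may be loss or gain of signal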
# Details: primary human HUVEC with PBMC
# Description: BSK_SAg is a cell-based, multiplexed-readout assay that uses umbilical vein endothelium and peripheral blood mononuclear cells, a human vascular primary cell co-culture, with measurements taken at 24 hours after chemical dosing in a 96-well plate.BSK_SAg_PBMCCytotoxicity is an assay component measured in the BSK_SAg assay. It measures Alamar blue related to cell death using Alamar Blue Reduction technology.Data from the assay component BSK_SAg_PBMCCytotoxicity was analyzed into 1 assay endpoint. This assay endpoint, BSK_SAg_PBMCCytotoxicity, was analyzed with bidirectional fitting relative to DMSO as the negative control and baseline of activity. Using a type of viability reporter, gain or loss-of-signal activity can be used to understand changes in the viability. Furthermore, this assay endpoint can be referred to as a secondary readout, because this assay has produced multiple assay endpoints where this one serves a viability function. To generalize the intended target to other relatable targets, this assay endpoint is annotated to the cell cycle intended target family, where the subfamily is cytotoxicity.
# The levels of cell surface (or secreted, indicated by the prefix "s") biomarker endpoints were measured by ELISA. Overt cytotoxicity to cells in confluent adherent cultures (all systems other than the BT system) was assessed by measuring total protein levels using sulforhodamine B (SRB) staining in parallel cultures at the time of biomarker measurements, indicated as SRB endpoints. For proliferation assays for adherent cell types, individual cell types are cultured at sub-confluence and relative cell numbers quantified by SRB staining at time points optimized for each system (48 h: 3C and CASM3C systems; 72 h: BT and HDF3CGF systems; 96 h: SAg system). SRB was performed by staining cells with 0.1% SRB after fixation with 10% TCA and reading wells at 560 nm.Viability and proliferation of PBMC (T cells) was quantified by Alamar Blue reduction for the SAg and BT systems. For PBMC viability (referred to as PBMC Cytotoxicity within the assay endpoint names), cells were plated (75,000/well in a 96-well plate) and then chemical samples added for 1 h before addition of activators, SEB and TSST-1 (20 ng/mL final concentration each). Cells were incubated for 90 h. Then, Alamar Blue (20 uL/well) (Invitrogen, Cat DAL1100) was added for 6 h, and the plates were read with a fluorescence microplate reader at 546/580 nm (excitation/emission). For PBMC proliferation, cells were plated and activated as above but incubated for only 16 h prior to addition of Alamar Blue. Plates were read after 6 h.
SMILES,outcome,AC50
O=C(O)COc1cc(Cl)c(Cl)cc1Cl,inactive,
Clc1cccc(Cl)c1Cl,inactive,
COCC(=O)N(c1c(C)cccc1C)[C@H](C)C(=O)OC,inactive,
O=C(Cc1ccccc1)OCCc1ccccc1,inactive,
N#CCCC(Br)(C#N)CBr (stereo not given),,2.52 µM (active)
O=C(N[C@H]1CN2CCC1CC2)c1ccc2c(c1)OCCO2,inactive,
O=S(=O)(C(Cl)(Cl)Cl)C(Cl)(Cl)Cl,,2.3 µM (active)
COc1ccccc1N,inactive,
Cc1cc(C(C)(C)c2ccc(O)c(C)c2)ccc1O,,15.7 µM (active)
Oc1cccc(-c2ccccc2)c1,,32.1 µM (active)
O=S(=O)(c1ccc(Cl)cc1)c1cc(Cl)c(Cl)cc1Cl,inactive,
Oc1ccc(Cc2ccc(O)cc2)cc1,inactive,
Oc1c(Br)cc(Br)cc1Br,inactive,
O=C(CCl)NCO,inactive,
C#CCOC(=O)/C=C(C)/C=C/CC(C)CCCC(C)C (stereo not given),inactive,
N#Cc1cccnc1,inactive,
CC1(C)[C@H](C(=O)O[C@H](C#N)c2cccc(Oc3ccccc3)c2)[C@@H]1/C=C(\Cl)C(F)(F)F,inactive,
O=c1oc2ccccc2c(O)c1C(CC(O)c1ccc(-c2ccc(Br)cc2)cc1)c1ccccc1 (stereo not given),,23.5 µM (active)
O=C1C=CC(=O)c2ccccc21,,0.102 µM (active)
O=[N+]([O-])c1ccc(Nc2ccccc2)cc1,inactive,

SMILES,outcome,AC50
c1ccc2sc(SNC3CCCCC3)nc2c1,,27 µM (active)
CCOP(=S)(OCC)SCS(=O)(=O)C(C)(C)C,inactive,
Cc1cc(C)cc(C)c1,inactive,
CCOP(=O)(OCC)OC(=CCl)c1ccc(Cl)cc1Cl,inactive,
CCC(C)(C#N)N=NC(C)(C#N)CC (stereo not given),inactive,
CN(C)C(=S)S,,0.148 µM (active)
CCCCOC(=O)COC(=O)c1ccccc1C(=O)OCCCC,inactive,
CCCCCCCCCCCCc1cccc(S(=O)(=O)O)c1,inactive,
CCOC(=O)C(SP(=S)(OC)OC)c1ccccc1 (stereo not given),inactive,
Cc1ccc(OP(=O)(Oc2ccc(C)cc2C)Oc2ccc(C)cc2C)c(C)c1,,20 µM (active)
CC(C)O.CC(C)O.OCCN(CCO)CCO.OCCN(CCO)CCO.[Ti],inactive,
Cc1ccc2nc3sc(=O)sc3nc2c1,inactive,
Nc1c(Oc2ccccc2)cc(O)c2c1C(=O)c1ccccc1C2=O,inactive,
CC(C)(COCC1CO1)COCC1CO1 (stereo not given),inactive,
OC(Cc1ccccc1Cl)(Cn1cncn1)C1(Cl)CC1 (stereo not given),inactive,
CCOP(=O)(OCC)SCCSCC,inactive,
OCCN(CCO)CCO,inactive,
CC(C)=CC1C(C(=O)OCc2cccc(Oc3ccccc3)c2)C1(C)C (stereo not given),inactive,
Nc1ccc(N)cc1,inactive,
C=CC(Cl)CCl (stereo not given),inactive,
